For 20 compounds, Potency and outcome results are on record in PubChem BioAssay (NCATS).

Where “and” joins values, the source holds several entries; their conditions need not be identical. Identical values can stand only once. Inconclusive results are not listed. Calls of active or inactive are those of the source. Calls follow the shape of the dose curve; as a rule, active = well fitted curve in the direction sought with a large enough effect; inconclusive = small, poorly fitted or top-dose-only effect, or another doubt; inactive = no such curve, though single readings can be large; an effect the other way counts as inactive or inconclusive.

One experiment deals with Furin (Homo sapiens) (UniProt P09958). Description: Furin counterscreen qHTS for Zika virus inhibitors (AID 1347149). Also: nearly all actives have a fitted effect of over 70% in size. Also: potency is read from the fitted curve at half-maximal effect. Summed up:
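Fluorogenic cleavage of BOC-RVRR-AMC (2 microM final, Km ~15 µM) was monitored (ex 340, em 450 nm) at 37C after 15 min RT preincubation of 5 nM furin with compounds in HEPES pH 7.0 buffer with CaCl2 and Triton X-100. Percent inhibition was fitted to a 4-parameter Hill curve.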

Experiment [1] relates to Zika virus NS2B-NS3 protease (unlinked complex). Description: Confirmatory screen GU AMC qHTS for Zika virus inhibitors (AID 1347153).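 Also: enzyme at 25 nM with substrate at 10 µM below its Km of 18.3 µM; potency is read from the fitted curve at half-maximal effect; nearly all actives have a fitted effect of over 70% in size.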 The following applies: Recombinant NS2B-NS3 protease, AMC substrate fluorescence. Summed up:
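Noncovalent NS2B hydrophilic domain/NS3 protease complex (25 nM) in 10 mM Tris-HCl pH 8.0, 0.01% Tween 20 was preincubated 15 min at room temperature with compounds. Then 10 µM AMC substrate (Km 18.3 µM) was added; fluorescence was read over 15 min and fitted to a 4-parameter Hill equation.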

Experiment [2] has as its system Zika virus NS2B-NS3 protease. Description: Primary screen GU AMC qHTS for Zika virus inhibitors (AID 1347154). Also: nearly all actives have a fitted effect of over 70% in size. Also: potency is read from the fitted curve at half-maximal effect. Summed up:
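Unlinked Zika NS2B hydrophilic domain–NS3 protease complex at 25 nM in 10 mM Tris-HCl pH 8.0, 0.01% Tween 20, with an AMC peptide substrate. Fluorescence change (340/450 nm) over 15 min at room temperature, normalized to controls, fitted to 4-parameter Hill.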

Experiment [3] concerns Zika virus NS2B-NS3 protease (linked construct). Description: Primary screen NINDS Rhodamine qHTS for Zika virus inhibitors (AID 1347160). Also: nearly all actives have a fitted effect of over 55% in size. Summed up:
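Purified linked NS2B-NS3 protease (NS2B hydrophilic domain joined to NS3 protease by flexible linker), 25 nM in 10 mM Tris-HCl pH 8.0, 0.01% Tween 20. Compounds titrated, 15 min preincubation at room temperature; 1.5 microM Rhodamine110 substrate, FITC fluorescence change over 15 min.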

Experiment [4] can be described thus: Confirmatory screen NINDS Rhodamine qHTS for Zika virus inhibitors (AID 1347161). Also: nearly all actives have a fitted effect of over 60% in size. Also: potency is read from the fitted curve at half-maximal effect. Summed up: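 Rhodamine110-peptide cleavage (1.5 µM substrate) by 25 nM linked NS2B-NS3 enzyme at pH 8.0 (Tris, Tween 20), after 15 min RT preincubation with compounds; 15-min fluorescence change normalized to controls and Hill-fitted.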
For experiment [5], the target named is N-terminal Xaa-Pro-Lys N-methyltransferase 1 (Homo sapiens) (UniProt Q9BV86). Description: qHTS Assay for Inhibitors of N-terminal methyltransferase 1 (NTMT1): LOPAC validation of the NTMT1 SAHH-coupled ThioGlo3 Assay (AID 1347143).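 Also: SAH from peptide methylation measured as thiol fluorescence via SAHH coupling and ThioGlo3; nearly all actives have a fitted effect of over 70% in size.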 Summed up:
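Recombinant human NTMT1 (125nM) was pre-incubated 1 min at room temperature with compounds over a concentration range, then a mix of 100uM SAM, 10uM SAHH and 15uM ThioGlo3 (concentrations in added reagent) was added. ThioGlo3 fluorescence (ex 340/em 450nm) after 30 min was normalized to the initial reading.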

Experiment [6] has as its system Zika virus NS2B-NS3 protease (unlinked). Description: Optimization of GU AMC qHTS for Zika virus inhibitors: Unlinked NS2B-NS3 protease assay (AID 1347151). Also: series mostly up to about 52 µM; nearly all actives have a fitted effect of over 80% in size. Summed up:
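In this qHTS, compounds acted on 25 nM unlinked Zika NS2B–NS3 in pH 8.0 Tris/Tween buffer. Cleavage of an AMC peptide ran 15 min at room temperature, to about 20% conversion.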

The target in experiment [7] is Lysine-specific demethylase 5B (Homo sapiens) (UniProt Q9UGL1). Description: Optimization screen for KDM5B Histone Demethylases FDH coupled qHTS against the LOPAC library (AID 1347166). Summed up: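 KDM5BDeltaAP (200nM final) preincubated 10 min with compound, then 12.5uM H3K4Me3, 25uM a-ketoglutarate, ascorbate, Fe(II), NAD+ and FDH added; 50mM HEPES pH 7.5, 0.01% Tween-20. NADH fluorescence (340/450 nm) change over 30 min, room temperature.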

The nature of experiment [8]: Confirmatory screen GU Rhodamine qHTS for Zika virus inhibitors qHTS (AID 1347157). Also: nearly all actives have a fitted effect of over 70% in size. Summed up:
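Buffer 10 mM Tris-HCl pH 8.0, 0.01% Tween 20. Unlinked protease 25 nM; compound preincubation 15 min, RT, protected from light. Substrate Rhod110, 1.5 microM; ~15% conversion in 15 min.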

Experiment [9] has as its system Zika virus NS2B-NS3 protease (linked construct). Description: Confirmatory screen NINDS AMC qHTS for Zika virus inhibitors (AID 1347152). Conditions: Purified linked NS2B-NS3, AMC substrate fluorescence. Summed up:
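Concentration-response confirmation used the NINDS linked protease (NS2B hydrophilic domain joined to NS3 protease domain), 1 nM, with a 15-min compound preincubation. Substrate, Nle-KRR-AMC at 10 microM, was read by UV fluorescence before and after 15 min.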

Experiment [10] has as its system Zika virus NS2B-NS3 protease (unlinked complex). Description: Primary screen GU Rhodamine qHTS for Zika virus inhibitors: Unlinked NS2B-NS3 protease assay (AID 1347159). Also: nearly all actives have a fitted effect of over 60% in size. Summed up:
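Noncovalent NS2B hydrophilic domain–NS3 protease domain complex (25 nM) preincubated 15 min at room temperature with compounds (up to 114 microM) in 10 mM Tris-HCl pH 8.0, 0.01% Tween 20; 1.5 microM Rhodamine110 substrate added, fluorescence change over 15 min fitted to Hill equation.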

Experiment [11] has as its system Zika virus NS2B-NS3 protease (linked construct). Description: 384 well plate NINDS Rhodamine confirmatory qHTS for Zika virus inhibitors (AID 1347164). Also: potency is read from the fitted curve at half-maximal effect; nearly all actives have a fitted effect of over 65% in size. Summed up: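 Cleavage of Ac-LKRR-Rhodamine 110 (10 microM final) by linked protease (final 5, 30 or 60 nM) was followed as fluorescence at 485/538 nm after 25 min, room temperature, dark. Compounds preincubated ~15 min.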

Lysine-specific demethylase 5B (Homo sapiens), sequence (Q9UGL1 whole entry, looked up): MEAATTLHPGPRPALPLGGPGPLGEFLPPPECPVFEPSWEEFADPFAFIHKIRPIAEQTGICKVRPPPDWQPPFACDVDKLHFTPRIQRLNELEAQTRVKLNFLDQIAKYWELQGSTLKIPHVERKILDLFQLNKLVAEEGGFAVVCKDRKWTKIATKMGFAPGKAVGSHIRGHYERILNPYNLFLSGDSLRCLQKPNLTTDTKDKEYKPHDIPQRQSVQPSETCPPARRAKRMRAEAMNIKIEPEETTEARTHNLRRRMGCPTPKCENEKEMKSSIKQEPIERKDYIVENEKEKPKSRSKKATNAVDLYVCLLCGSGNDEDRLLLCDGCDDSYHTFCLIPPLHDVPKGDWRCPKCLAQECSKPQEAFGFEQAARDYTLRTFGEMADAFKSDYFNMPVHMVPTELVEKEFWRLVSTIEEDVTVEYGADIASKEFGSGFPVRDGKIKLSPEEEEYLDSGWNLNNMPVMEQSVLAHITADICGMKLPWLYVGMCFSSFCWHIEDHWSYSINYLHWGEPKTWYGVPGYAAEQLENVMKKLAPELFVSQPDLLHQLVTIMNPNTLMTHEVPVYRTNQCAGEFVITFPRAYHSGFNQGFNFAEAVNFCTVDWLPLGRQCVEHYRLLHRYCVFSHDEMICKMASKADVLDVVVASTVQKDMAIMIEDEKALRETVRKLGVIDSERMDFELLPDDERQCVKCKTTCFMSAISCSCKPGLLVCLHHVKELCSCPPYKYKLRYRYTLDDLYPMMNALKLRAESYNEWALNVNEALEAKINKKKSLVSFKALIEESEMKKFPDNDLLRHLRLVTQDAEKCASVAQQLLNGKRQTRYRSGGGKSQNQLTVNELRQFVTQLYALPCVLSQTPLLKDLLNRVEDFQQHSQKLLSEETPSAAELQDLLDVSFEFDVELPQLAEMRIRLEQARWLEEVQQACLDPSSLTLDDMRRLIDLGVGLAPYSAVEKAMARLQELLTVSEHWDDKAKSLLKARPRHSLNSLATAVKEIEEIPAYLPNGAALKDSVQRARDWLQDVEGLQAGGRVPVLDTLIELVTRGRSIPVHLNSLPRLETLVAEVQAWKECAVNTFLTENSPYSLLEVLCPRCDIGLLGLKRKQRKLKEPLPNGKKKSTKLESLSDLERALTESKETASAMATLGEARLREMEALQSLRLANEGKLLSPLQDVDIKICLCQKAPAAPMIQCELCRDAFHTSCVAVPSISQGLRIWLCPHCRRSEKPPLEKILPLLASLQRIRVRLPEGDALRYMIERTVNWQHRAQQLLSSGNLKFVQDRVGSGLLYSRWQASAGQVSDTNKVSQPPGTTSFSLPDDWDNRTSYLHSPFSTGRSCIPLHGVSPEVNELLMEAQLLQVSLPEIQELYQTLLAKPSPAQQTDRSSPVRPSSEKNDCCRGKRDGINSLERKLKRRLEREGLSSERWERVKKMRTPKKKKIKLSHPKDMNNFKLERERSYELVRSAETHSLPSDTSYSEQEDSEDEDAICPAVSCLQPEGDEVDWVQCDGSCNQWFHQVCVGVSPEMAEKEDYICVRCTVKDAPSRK
N-terminal Xaa-Pro-Lys N-methyltransferase 1 (Homo sapiens), sequence (Q9BV86 whole entry, looked up): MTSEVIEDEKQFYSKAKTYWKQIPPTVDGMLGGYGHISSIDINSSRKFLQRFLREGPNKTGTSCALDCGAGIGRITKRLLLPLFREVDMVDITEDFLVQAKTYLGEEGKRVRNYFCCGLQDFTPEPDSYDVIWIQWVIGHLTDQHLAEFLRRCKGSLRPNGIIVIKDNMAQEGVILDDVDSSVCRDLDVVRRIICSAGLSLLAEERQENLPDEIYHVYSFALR
Furin (Homo sapiens), sequence (P09958 whole entry, looked up): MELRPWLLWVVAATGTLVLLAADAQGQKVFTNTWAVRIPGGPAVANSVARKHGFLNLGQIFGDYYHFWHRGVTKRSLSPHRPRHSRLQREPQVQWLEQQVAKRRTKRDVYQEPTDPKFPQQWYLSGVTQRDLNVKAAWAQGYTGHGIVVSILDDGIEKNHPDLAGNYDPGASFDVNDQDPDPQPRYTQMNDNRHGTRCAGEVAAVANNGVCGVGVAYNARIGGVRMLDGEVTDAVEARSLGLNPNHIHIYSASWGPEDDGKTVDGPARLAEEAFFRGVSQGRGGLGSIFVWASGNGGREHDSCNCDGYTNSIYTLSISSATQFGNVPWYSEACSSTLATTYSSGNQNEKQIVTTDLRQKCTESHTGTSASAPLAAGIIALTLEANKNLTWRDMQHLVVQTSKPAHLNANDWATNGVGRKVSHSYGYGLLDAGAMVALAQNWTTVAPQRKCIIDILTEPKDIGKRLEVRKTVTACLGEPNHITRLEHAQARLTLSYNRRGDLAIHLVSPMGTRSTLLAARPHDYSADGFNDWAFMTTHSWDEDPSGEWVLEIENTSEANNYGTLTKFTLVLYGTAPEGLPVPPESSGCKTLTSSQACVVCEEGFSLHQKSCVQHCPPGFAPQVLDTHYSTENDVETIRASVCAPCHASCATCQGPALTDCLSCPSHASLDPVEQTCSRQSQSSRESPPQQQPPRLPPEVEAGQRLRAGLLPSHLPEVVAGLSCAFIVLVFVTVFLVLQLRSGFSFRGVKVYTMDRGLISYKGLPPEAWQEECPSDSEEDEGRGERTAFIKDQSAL

With `Cc1ccn(-c2ccc(-c3ncco3)cc2)c(=O)c1-c1ccc2nc(N)ncc2c1`, the Potency with Furin (Homo sapiens) was 21.5 µM (active); in [1] it was 30.4 µM (active); in [2], 21.5 µM (active); in experiment [4] it was 49.3 µM (active). The Potency result in experiment [3] was “inactive”.
Turning to `CCN(CC)CCOC(=O)c1ccc(N)cc1`, the Potency result in experiment [5], in [6] and in [2] was “inactive” throughout. Further, the compound was called inactive in [7].
`O=C1NCC2(CCN(CCc3ccccc3)CC2)O1`: the Potency result in [5], in experiment [6] and in experiment [2] was “inactive” throughout. Also, in experiment [7], the call was inactive.
`Clc1ccc(C(c2ccc(Cl)cc2)n2cc[n+](CC(OCc3ccc(Cl)cc3Cl)c3ccc(Cl)cc3Cl)c2)cc1` (stereo not given): the Potency entry in experiment [6] is “inactive”.
With `Cc1cccc(C)c1OCC(C)N` (stereo not given), the Potency result in [5] and in experiment [6] was “inactive” throughout. Moreover, in experiment [7], the compound was called inactive.
As for `CCn1cc(C(=O)O)c(=O)c2ccc(C)nc21`, the Potency entry in experiment [6] and in experiment [2] was “inactive” each time. Also, the compound was classed as inactive in experiment [7].
With `O=c1c(O)c(-c2ccc(O)cc2)oc2cc(O)cc(O)c12`, the Potency entry (with Furin (Homo sapiens); in [2]; in [8]; in [4]) was “inactive” throughout.
With `NC(=O)[C@@H](CCC(F)(F)F)N(Cc1ccc(-c2ncon2)cc1F)S(=O)(=O)c1ccc(Cl)cc1`, the Potency entry in experiment [2] was “inactive”.
Still for that read-out and setting: under `O=C(OCC#CCSc1nnc(-c2cccc3ccccc23)o1)c1cc2ccccc2s1` stands “inactive”.
Take `NC(=O)c1cccc2[nH]c(-c3ccc([C@H]4CCCN4)cc3F)nc12`: the values for the Potency (with Furin (Homo sapiens); in experiment [9]; in experiment [2]) were 21.5 µM (active), 27.1 µM (active) and 24.1 µM (active), respectively. Besides, the Potency result in experiment [10], in experiment [3] and in experiment [4] was “inactive” in each case.
Regarding `NC(=O)c1ccc2nc(-c3ccc(Oc4ccc(Cl)cc4)cc3)[nH]c2c1`, the Potency with Furin (Homo sapiens) is 34 µM (active); in [9], 34.1 µM (active); in [2] it was 24.1 µM (active); in experiment [11], 251 µM (active). In experiment [10], the Potency result is “inactive”.
With `COc1ccc2cccc(CCNC(C)=O)c2c1`, in experiment [2], the Potency result is “inactive”.
As for `NCCS`, the Potency result in experiment [6] and in [2] was “inactive” each time. The compound was called inactive in experiment [7].
As to `C[C@@H](O)[C@H]1C(=O)N2C(C(=O)O)=C(S[C@@H]3CN[C@H](C(=O)N(C)C)C3)[C@H](C)[C@H]12`, the Potency result in experiment [2] is “inactive”.
With `CS(=O)c1ccc(-c2nc(-c3ccc(F)cc3)c(-c3ccncc3)[nH]2)cc1` (stereo not given), the Potency with Furin (Homo sapiens) was 24.1 µM (active) and 21.5 µM (active); in experiment [9] it was 24.1 µM (active); in [1], 21.5 µM (active); in experiment [2], 26.7 µM (active) and 17.5 µM (active). For the same compound, the Potency result in experiment [10], in [3] and in [4] was “inactive” throughout.
As to `COc1ccc2cc(-c3nc(-c4ccc(S(C)=O)cc4)[nH]c3-c3ccncc3)ccc2c1` (stereo not given), the Potency is 3.83 µM (active) in the experiment with Furin (Homo sapiens), 17.1 µM (active) in [9], 17.1 µM (active) in experiment [1] and 17.1 µM (active) in experiment [2]. The Potency result in experiment [10] and in experiment [3] was “inactive” throughout.
`Nc1nc(F)nc2c1ncn2[C@@H]1O[C@H](COP(=O)(O)O)[C@@H](O)[C@H]1O`: the Potency entry in experiment [2] was “inactive”.
With `O=C(O)CCc1nc(-c2ccccc2)c(-c2ccccc2)o1`, the Potency entry in experiment [5] and in experiment [3] was “inactive” each time.
In the case of `C[N+](C)(C)CC(=O)O`, the Potency entry in [2] is “inactive”.
Still for that read-out and setting: the same measure for `CC(=O)OC1C(C)OC(Oc2c(-c3ccc(O)cc3)oc3cc(O)cc(O)c3c2=O)C(O)C1OC(C)=O` (stereo not given): “inactive”.
